Assay results taken from PubChem BioAssay (Tox21).
Records with an inconclusive call do not appear. Unmarked numbers belong to inactive results. Active and inactive are the calls of the source. The call rests on the fitted dose curve; in most records, active means well fitted cell-killing curve with a large enough effect in the repeat runs; inconclusive means weak or mixed curves, or effect the other way; inactive means no such curve, though single readings can be large or run the other way.
On the % scale 0 is the no-effect control and ±100 the full control effect.

Assay: qHTS assay to identify small molecule antagonists of the vitamin D receptor (VDR) signaling pathway - cell viability counter screen (AID 743225); further: nearly all actives have a fitted effect of over 50% in size
Details: VDR-bla HEK293T viability, CellTiter-Glo luminescence, 16 h; series mostly up to 61 µM; viability change, negative = cytotoxic: at the top concentration
Description: U.S. Tox21 Program National Center for Advancing Translational Sciences [NCATS] NIH Chemical Genomics Center [NCGC] U.S. Environmental Protection Agency [EPA] National Institutes of Environmental Health Sciences [NIEHS] National Toxicology Program [NTP] U.S. Food and Drug Administration [FDA] Tox21 Assay Overview: The vitamin D receptor (VDR), a member of nuclear hormone receptor superfamily, plays a critical role in calcium homeostasis and bone metabolism. It is also involved in cell differentiation and growth, and thrombogenicity. To identify the compounds that inhibit VDR signaling, the VDR-UAS-bla HEK 293T cell line (Invitrogen, Carlsbad, CA, USA) containing a beta-lactamase reporter gene under the control of an upstream activator sequence (UAS) was used to screen the Tox21 10K compound library. The cytotoxicity of the Tox21 compound library against the VDR-bla cell line was tested in parallel by measuring the cell viability using CellTiter-Glo assay (Promega, Madison, WI) in the same wells.
Tox21 Assay Protocol Summary: VDR-bla cells were dispensed at 2,000 cells/5 uL of assay medium per well into black wall/clear-bottom 1536-well plates using a Multidrop Combi (Thermo Fisher Scientific, Waltham, MA) dispenser. After the assay plates were incubated at a 37C and 5% CO2 for 4 h, 23 nL of compounds dissolved in DMSO, positive controls or DMSO only was transferred to the assay plate by a Pintool station (Kalypsys, San Diego, CA), followed by addition of 1 uL of 1-alpha, 25-Dihydroxy Vitamin D3 (3 nM, final concentration in the wells) using a Bioraptr Flying Reagent Dispenser (FRD) workstation (Beckman Coulter, Indianapolis, IN). The plates were incubated at 37C and 5% CO2 for 16 h, and then 1 uL of LiveBLAzerTM B/G FRET substrate was added using a Bioraptr FRD. The plates were incubated at room temperature for 2 h and fluorescence intensity was measured by an Envision plate reader (PerkinElmer, Shelton, CT). For cell viability readout that measures cytotoxicity, 3 ul/well of CellTiter-Glo reagent was added into the assay plates using a Bioraptr FRD. After 30 min incubation at room temperature, the luminescence intensity in the plates was measured using a ViewLux plate reader (PerkinElmer).
With `C=C(C)C(=O)Nc1ccc(Cl)c(Cl)c1` the outcome was “inactive”. In the case of `CCCCC(CC)COC(=O)CCCCC(=O)OCC(CC)CCCC` (stereo not given), the outcome is reported as “inactive”. For `CCN(CC)CCCC(C)Nc1ccnc2cc(Cl)ccc12` (stereo not given), the “viability change, negative = cytotoxic” value was 1.4% [at 28.5 µM]. For `CCCCCC(N)=O`, the outcome was “inactive”. In the case of `CC(=O)Nc1cccc(O)c1`, the outcome is reported as “inactive”. For `O=C1CCC(N2C(=O)c3ccccc3C2=O)C(=O)N1` (stereo not given), the outcome was “inactive”. For `C=CCNC(N)=S`, the outcome was “inactive”. In the case of `CC[C@H](C)C(=O)O[C@H]1C[C@@H](C)C=C2C=C[C@H](C)[C@H](CC[C@@H]3C[C@@H](O)CC(=O)O3)[C@H]21`, the outcome is reported as “inactive”. With `O=C(O)c1cc(O)c(O)c(O)c1` the outcome was “inactive”. For `CC(c1cc2ccccc2s1)N(O)C(N)=O` (stereo not given), the “viability change, negative = cytotoxic” value was 4.79%. In the case of `CCCCN(CCCC)CCCC`, the outcome is reported as “inactive”. With `C#CCN(C)Cc1ccccc1` the outcome was “inactive”. In the case of `CC(O)COCC(C)O` (stereo not given), the outcome is reported as “inactive”. In the case of `CCCCC(CC)COC(=O)C(C#N)=C(c1ccccc1)c1ccccc1` (stereo not given), the outcome is reported as “inactive”. For `C#C[C@]1(O)CC[C@H]2[C@@H]3CCC4=CC(=O)CC[C@@H]4[C@H]3CC[C@@]21C`, the outcome was “inactive”. In the case of `Cc1cccc(O)c1`, the “viability change, negative = cytotoxic” value is reported as -1.28% [at 78.8 µM]. For `CC1CCC2CC1C2(C)C` (stereo not given), the outcome was “inactive”. In the case of `COc1ccc(Nc2ccccc2)c(C)c1`, the outcome is reported as “inactive”. In the case of `Cc1cc(C)c(C)cc1C`, the outcome is reported as “inactive”. With `FC(F)(F)c1ccc(Cl)c(Cl)c1` the outcome was “inactive”. With `CCC(O)OCCCOC` (stereo not given) the outcome was “inactive”. In the case of `O=C(CC(C(=O)OC1CCCCC1)S(=O)(=O)O)OC1CCCCC1` (stereo not given), the outcome is reported as “inactive”. With `CCCCCCCCC/C=C/CC1CC(=O)OC1=O` (stereo not given) the outcome was “inactive”. In the case of `C[C@H]1C[C@@H]2[C@H]([C@@H](O)C[C@@]3(C)[C@H]2CC[C@]3(O)C(=O)CO)[C@@]2(C)C=CC(=O)C=C12`, the outcome is reported as “inactive”. In the case of `Fc1ccc(Br)cc1`, the “viability change, negative = cytotoxic” value is reported as 10.3%. In the case of `CCCCCCCCCCCCCCCO`, the outcome is reported as “inactive”. With `O=C(O)CCCC[C@@H]1SC[C@@H]2NC(=O)N[C@@H]21` the outcome was “inactive”. With `CC(=O)CC(=O)Nc1ccccc1` the outcome was “inactive”. With `CC(=O)Nc1ccccc1` the outcome was “inactive”. For `CSCCC=O`, the outcome was “inactive”. With `O=C(OCCOCCOC(=O)c1ccccc1)c1ccccc1` the outcome was “inactive”. In the case of `CN(C)CCOCCN(C)C`, the outcome is reported as “inactive”. In the case of `CC(C)(N)CO`, the “viability change, negative = cytotoxic” value is reported as 6.66%. With `O=C(O)c1ccccc1C(c1ccc(O)cc1)c1ccc(O)cc1` the “viability change, negative = cytotoxic” value was 11.8%. For `O=C(O)c1cc(=O)c2c(OCC(O)COc3cccc4oc(C(=O)O)cc(=O)c34)cccc2o1`, the outcome was “inactive”. For `CCCCCCCCCCCCc1ccccc1`, the outcome was “inactive”. With `c1ccc(OCCOc2ccccc2)cc1` the outcome was “inactive”. For `CN(C)CCC(c1ccc(Cl)cc1)c1ccccn1` (stereo not given), the outcome was “inactive”. For `O=C(O)c1ccc(C(=O)O)cc1`, the outcome was “inactive”. For `O=C=NCCCCCCN=C=O`, the outcome was “inactive”.
